# About 83,000 compounds went through this panel and 20% of them were active in at least one assay; those are over-represented in the sample as a whole.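 Growth was measured after 48 h exposure to one concentration of compound in 96-well plates. Values under 10 count as active.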 Activity calls are given as the source filed them.
# System: COLO 205 colon
# Assay: NCI-60 one-dose screen, 48 h (100 = growth as untreated, 0 = no growth, -100 = all killed)
# Conditions: 10 µM unless noted
row,SMILES,growth
1,O=C(COc1cccc(/C=C2\COc3ccc(Cl)cc3C2=O)c1)c1ccc(Cl)cc1,116% (inactive)
2,Cc1cc(Nc2ccc(C)c(Cl)c2)n2nc(C(F)(F)F)nc2n1,38.3% (inactive)
3,CN(C)c1ccc(NC(=O)c2ccc(/C=C/C(=O)c3ncc[nH]3)cc2)cc1,37.6% (inactive)
4,O=[N+]([O-])c1ccccc1/C=N\NC(=S)N/N=C/c1ccccc1[N+](=O)[O-],94.6% (inactive)
5,O=C(Oc1cccnc1)c1ccsc1Nc1ccnc(C(F)(F)F)c1,101% (inactive)
6,OC(c1cc2cc(Cl)c(Cl)cc2c2cc(C(F)(F)F)ccc12)C1CCCCN1 (centres undefined),-88.2% (active)
7,COc1ccc(-c2cc(-c3ccc(Nc4ccnc5cc(Cl)ccc45)cc3)nc(N3CCOCC3)n2)cc1,44.7% (inactive)
8,C=C1C(=O)O[C@H]2[C@H]1CC/C(COC(=O)NCCc1ccc(OC)c(OC)c1)=C\CC[C@@]1(C)O[C@@H]21,12.7% (inactive)
9,O=[N+]([O-])c1ccc2c(c1)Cc1cc(F)ccc1-2,107% (inactive)
10,CN1CCN(c2nc(NCCCNc3ccnc4cc(Cl)ccc34)c3ccccc3n2)CC1,-6.18% (active)
11,Clc1ccc2c(NCCCCNc3nc(N4CCCCC4)nc4ccccc34)ccnc2c1,-64.5% (active)
12,NC(=NC1C2CC3CC(C2)CC1C3)Nc1ccc(I)cc1 (centres undefined),-70.3% (active)
13,CCOc1nc(-c2ccccc2)cc2c(O)c(C(=O)O)[nH]c(=O)c12,118% (inactive)
14,COc1ccc(Nc2cc(C)nc(N3CCN(c4ccnc5cc(Cl)ccc45)CC3)n2)cc1,8.4% (active)

# Source: PubChem BioAssay (NCI)
